Laboratory results taken from PubChem BioAssay AID652104 (National Center for Advancing Translational Sciences (NCATS), 2013).
The campaign covered roughly 410,000 compounds. About 7,200 (1.8%) were called active. Another 7% or so got no clear call; they are omitted. Calls come from the whole dose curve; as a rule, active = well fitted activation curve with a large enough effect; inconclusive = small, poorly fitted or top-dose-only effect, or another doubt; inactive = no such curve, though single readings can be large or run the other way. The sample as a whole holds a higher share of actives than the screen did.

Assay: qHTS of TDP-43 Inhibitors; note: nearly all actives have a fitted effect of over 50% in size; for growth rescue (activation): % of control where 0% means no effect
Settings: TDP-43 expressing yeast growth rescue, BacTiter-Glo, 24 h; series mostly up to 46.1 µM; growth rescue (activation): at the top concentration
How it was run: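 Luminescence from BacTiter-Glo reports growth of TDP-43-expressing yeast after 24 hr at 30 deg C with compound. Cells were raffinose-pregrown to mid-log, then seeded in galactose medium at OD600=0.02.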
Potency is the fitted concentration of half-maximal effect.

Row | SMILES | growth rescue (activation) | Potency
1 | COCCCNC(=S)N1CCN(c2nc(-c3cccc(OC)c3)cs2)CC1 |  | 14.1 µM (active)
2 | O=C(COc1ccc2ccc(=O)oc2c1)NCC(O)c1ccccc1 (stereo not drawn) | 8.96% (inactive) | 
3 | CCc1cccc(C)c1NS(=O)(=O)c1ccc(-c2cc(C)no2)s1 | 6.01% (inactive) | 
4 | Cc1cccc(-c2nc(SCc3ccc(Br)cc3)n3[nH]c(=O)cc3n2)c1 | 8.73% (inactive) | 
5 | COc1ccc(CCNC(=O)c2ccc3c(c2)nc(C)n3-c2ccc(Br)cc2)cc1OC | 11.1% (inactive) | 
6 | COc1ccc(-c2cn3nc(N4CCCC(C(=O)NCCCOC(C)C)C4)sc3n2)cc1 (stereo not drawn) | 21.4% (inactive) | 
7 | CCOC(=O)C(=Cc1ccccc1)C(=O)c1ccccc1 |  | 6.31 µM (active)
8 | CSc1nc(-c2ccc(F)cc2)nc2c1Cc1c(CO)cnc(C)c1O2 | 21.5% (inactive) | 
9 | CCCC12CN3CC(C)(CN(C1)C3c1ccccc1Cl)C2=O (stereo not drawn) | 11.8% (inactive) | 
10 | CCS(=O)(=O)N1CCc2cc(C(=O)N3CCN(c4ccccc4OC)CC3)ccc21 | -2.38% (inactive) | 
11 | Cc1ccc(Cl)cc1N1CCN(C(=O)c2cn(C)c3ccc(S(=O)(=O)N(C)C4CCCCC4)cc3c2=O)CC1 | -6.86% (inactive) | 
12 | COc1ccc(N)cc1NC(=O)CN1CCOCC1 | 13.4% (inactive) | 
13 | O=C(Nc1cccc(NC(=O)c2ccco2)c1)c1cnccn1 |  | 12.6 µM (active)
14 | CCc1ccccc1NC(=O)c1sc2nc3c(cc2c1N)CN(Cc1ccccc1)CC3 | 21% (inactive) | 
15 | OC(c1ccccc1)c1nc(-c2cnc3ccccc3c2)cs1 (stereo not drawn) | 0% (inactive) | 
16 | CC(=O)Oc1ccc(-c2nc3c(C)cccc3c(=O)o2)cc1 |  | 12.6 µM (active)
17 | C#Cc1cc(N2CCN(C(=O)c3ccoc3)CC2)n2nc(-c3cccc(Cl)c3)cc2n1 |  | 22.4 µM (active)
18 | CSc1nnc(NC(=O)c2nc(S(=O)(=O)Cc3ccc(C)cc3)ncc2Cl)s1 |  | 11.2 µM (active)
19 | CC1CC2=C(CC1/C=N/NC(N)=S)C(C)(C)CCC2 (stereo not drawn) |  | 22.4 µM (active)
20 | Cc1ccc(S(=O)(=O)n2nc(-c3ccc(Cl)cc3)nc2NCc2ccccc2)cc1 | -3.27% (inactive) | 
21 | O=C(Nc1c2c(nn1-c1ccc(F)cc1)CS(=O)C2)C12CC3CC(CC(C3)C1)C2 (stereo not drawn) | 11.8% (inactive) | 
22 | O=C(COc1ccc(F)cc1Br)NCC1COc2ccccc2O1 (stereo not drawn) |  | 22.4 µM (active)
23 | COc1cc(C(F)(F)F)c(C(=O)N(C)c2ccc(Cl)cc2)cn1 | -13.9% [at 1.82 µM] (inactive) | 
24 | CCOc1c(Br)cc(/C=C2\C(=O)N(CCC#N)N=C2C)cc1OC | -3.23% (inactive) | 
25 | COc1ccc(CN2CCOC2=O)cc1OC | 5.01% (inactive) | 

Row | SMILES | growth rescue (activation) | Potency
26 | COc1ccc(OC)c(C(=O)c2ccc(Cl)cc2)c1 |  | 12.6 µM (active)
27 | COc1ccc(OCC(=O)NCCS(=O)(=O)N2CCN(c3ccc(F)cc3)CC2)cc1 | -10.2% (inactive) | 
28 | O=C(Nc1ccc(OC(F)(F)F)cc1)C1CCCN(S(=O)(=O)c2ccc(Br)s2)C1 (stereo not drawn) | 0% (inactive) | 
29 | CCOC(=O)c1cc(C)sc1NC(=O)C1CCC1 | 14.2% (inactive) | 
30 | CCOC(=O)C1CCN(c2ncnc3c2c(-c2ccccc2)cn3-c2ccc(C)cc2)CC1 | -8.43% (inactive) | 
31 | Cc1ccc2c(=O)c(C(=O)c3cccc(Cl)c3)cn(CC(=O)NCc3ccccc3)c2n1 | -1.08% (inactive) | 
32 | CCN(C(=O)CSc1ncnc2c1cnn2-c1ccccc1)C1CCS(=O)(=O)C1 (stereo not drawn) | -4.49% (inactive) | 
33 | Cc1cc(-c2ccc(C)c(S(=O)(=O)N3c4ccccc4CC3C)c2)on1 (stereo not drawn) | -1.52% (inactive) | 
34 | N#Cc1ccc(C(C(=O)NCc2ccccc2)n2c(=O)c(-c3ccco3)nc3ccccc32)cc1 (stereo not drawn) | 16.3% (inactive) | 
35 | CCOc1ccc(CNC(=O)Cn2cc3c(n2)-c2c(oc(C(=O)N4CCCC4)c2C)CC3)cc1 | 29% (inactive) | 
36 | CC1CCc2c(nc3ncnn3c2Nc2ccc(OC(F)(F)F)cc2)C1 (stereo not drawn) | -0.0857% (inactive) | 
37 | CCOc1cc(/C=N/n2cnnc2)c(Br)cc1O | -10.2% (inactive) | 
38 | Cc1ccccc1NC(=O)Cn1cc(C(=O)c2cccs2)c2ccccc21 | 11.7% (inactive) | 
39 | Cc1ccc2nc(/C(C#N)=C/c3ccc(-c4ccc(C(=O)OC(C)C)cc4)o3)[nH]c2c1 | 29.7% (inactive) | 
40 | COc1ccc(Cl)cc1-c1cc(C(=O)Nc2cc(OC)c(OC)c(OC)c2)[nH]n1 | 0% (inactive) | 
41 | COc1ccc(Cl)cc1NC(=O)CSc1nc(=O)[nH]c2c1CCCC2 | 20.8% (inactive) | 
42 | COC(C/C=C/C(=O)[C@@H](C)OCc1ccccc1)OC |  | 20 µM (active)
43 | COc1cccc(N2CCN(C3CC(=O)N(c4ccc(Cl)cc4)C3=O)CC2)c1 (stereo not drawn) | 9.45% (inactive) | 
44 | Cc1cccc(C)c1NC(=O)CNC(=O)c1c(C)nn(-c2ccccc2)c1C | 21.2% (inactive) | 
45 | Brc1ccc(C2=CC(c3ccco3)n3ncnc3N2)cc1 (stereo not drawn) |  | 12.6 µM (active)
46 | COc1ccc(-c2noc(-c3ccc(N4CCN(c5ccccc5)CC4)c([N+](=O)[O-])c3)n2)cc1OC | 22.5% (inactive) | 
47 | O=C(C1CCN(c2nnc(-n3cccc3)s2)CC1)N1CCc2ccccc2C1 |  | 35.5 µM (active)
48 | O=C(CN1CCSc2ccccc21)N1CCN(c2ccccc2)CC1 | 29.6% (inactive) | 
49 | CNC(=O)c1ccc(-c2nc(CN3CCc4ccccc43)c(C)o2)cc1 |  | 10 µM (active)
50 | CCOC(=O)c1c(NC(=O)c2cc(CC)on2)sc(C(C)=O)c1C | 18.1% (inactive) | 

Row | SMILES | growth rescue (activation) | Potency
51 | CCOC(=O)c1ccc(NC(=O)CC2C(=O)N(c3cccc(OC)c3)C(=O)N2C2CCCCC2)cc1 (stereo not drawn) | -1.66% (inactive) | 
52 | CC(=O)N1CCCc2cc(S(=O)(=O)Nc3ccc(Cl)cc3F)ccc21 | 26.2% (inactive) | 
53 | CCCNC(=O)C1CCC(Cn2c(=O)c3sccc3n(Cc3ccccc3F)c2=O)CC1 (stereo not drawn) | 5.85% (inactive) | 
54 | COc1ccc(NC(=O)CCCN2C(=O)CCn3nc(-c4cn(C)c5ccccc45)cc32)cc1OC | 14.9% (inactive) | 
55 | CCN(CC)C(=O)Oc1ccc(Br)cc1C(=O)Nc1ccc(F)c(Cl)c1 | 17.1% (inactive) | 
56 | C=CCN1C(=O)C(O)(CC(=O)c2ccc(Cl)cc2)c2ccccc21 (stereo not drawn) | 1.69% (inactive) | 
57 | CCc1noc(C)c1C(=O)OCC(=O)c1ccc(NC(=O)CC(C)C)cc1 | -3.44% (inactive) | 
58 | Cc1ccc(NC(=O)C(=O)NCC(c2cccnc2)N2CCOCC2)cc1 (stereo not drawn) | 20.9% (inactive) | 
59 | COc1ccc2oc(C(=O)NCC(Cc3ccccc3)N(C)C)c(C)c2c1 (stereo not drawn) | -16.2% (inactive) | 
60 | CCOCCCn1c(SCC(=O)Nc2ccc(CC)cc2)nc2ccccc2c1=O | 8.55% (inactive) | 
61 | O=C(NC1CCN(Cc2ccccc2)CC1)c1ccc(Cn2c(=O)c3ccccc3n(Cc3cccc(F)c3)c2=O)cc1 | 22.9% (inactive) | 
62 | CC1CC(=O)N(CC(=O)Nc2cccc(Cl)c2)c2ccccc2S1(=O)=O (stereo not drawn) | -1.06% (inactive) | 
63 | Cc1c(-c2nc(-c3ccc4c(c3)OCO4)no2)nnn1-c1ccc(Br)cc1F | 13.5% (inactive) | 
64 | CCN(c1ncnc2c1cnn2-c1ccc(C)cc1)C1CCCCC1 | 22% (inactive) | 
65 | CC(C)C[C@@H]1Cc2[nH][nH]c(=O)c2[C@H](CCc2ccccc2)O1 | 6.76% (inactive) | 
66 | Cc1ccc(-n2c(=O)c3cccnc3n2CC(=O)NCc2ccc(F)cc2)cc1C |  | 12.6 µM (active)
67 | CCN(CCCNC(=O)Cn1ncc2c3ccccc3n(C)c2c1=O)Cc1ccccc1 | 15.9% (inactive) | 
68 | COc1ccc([C@H]2CC(=O)C=C(/C=C/c3ccccc3)C2)cc1 | 22.2% (inactive) | 
69 | COc1ccc(OCc2ccc(-c3nc(C#N)c(N4CCN(c5ccccc5)CC4)o3)o2)cc1 | 6.14% (inactive) | 
70 | COc1ccc(/C(N)=N/OC(=O)CCCc2ccccc2)cc1 |  | 22.4 µM (active)
71 | COc1ccc(-c2cc(C(F)(F)F)nc(S(C)(=O)=O)n2)cc1OC |  | 10 µM (active)
72 | N/C(=N\OC(=O)CCn1cccc(C(F)(F)F)c1=O)c1ccc(OC(F)(F)F)cc1 | 2.9% (inactive) | 
73 | CC(=O)Nc1ccc(NC(=O)CCCc2nc(-c3ccc(C(C)(C)C)cc3)no2)cc1 | 19.7% (inactive) | 
74 | Nc1ncc(S(=O)(=O)Nc2ccc(OC(F)(F)F)cc2)cn1 | 20.6% (inactive) | 
75 | O=C(COc1ccc(Cl)cc1)Nc1ccc(-c2nc3cc(Cl)ccc3o2)c(O)c1 | 24.4% (inactive) | 

Row | SMILES | growth rescue (activation) | Potency
76 | Cc1ccc(CSc2oc(-c3cccs3)nc2S(=O)(=O)c2ccc(C)cc2)cc1 | -1.5% (inactive) | 
77 | CC(=O)Nc1cc(C(=O)NCc2ccc(F)cc2)ccc1Sc1ccc(F)cc1 |  | 31.6 µM (active)
78 | O=C(Oc1cccc(C(=S)N2CCOCC2)c1)c1cccc(Cl)c1 |  | 12.6 µM (active)
79 | CC(NC(=O)c1cc2c(=O)n3ccccc3nc2n(C(C)C)c1=N)c1ccccc1 (stereo not drawn) | 9.02% (inactive) | 
80 | CC(C)CC(=O)N/C(N)=N/c1nc2ccccc2s1 |  | 15.8 µM (active)
81 | COc1ccc(C(=O)NCC(c2ccc(N(C)C)cc2)N2CCc3ccccc32)c(OC)c1 (stereo not drawn) | 7.72% (inactive) | 
82 | Cc1nn2c(=O)cc(COC(=O)c3cccc(NC(=O)COc4ccccc4Cl)c3)nc2s1 | 13.4% (inactive) | 
83 | Cc1cccc(C(=O)Nc2ccc(-c3nc4ccccc4s3)c(C)c2)c1 | 29.6% (inactive) | 
84 | Cc1ccc(-c2nc3c(Cl)cc(C(F)(F)F)cn3c2Cc2cccc(Cl)c2)cc1 | 28.6% (inactive) | 
85 | O=C(O)c1cc([N+](=O)[O-])c(Nc2cccc3ccccc23)c([N+](=O)[O-])c1 |  | 11.2 µM (active)
86 | Cc1ccc(S(=O)(=O)c2nc(-c3cccs3)oc2N2CCCCC2)cc1 | 12.1% (inactive) | 
87 | CCc1cc2c(NC(Cc3ccccc3)C(=O)O)ncnc2s1 (stereo not drawn) | 6.4% (inactive) | 
88 | CC(=O)Oc1ccc(-c2cccc(C(=O)N3CCCCC3)c2)cc1 | -16% [at 1.82 µM] (inactive) | 
89 | Cc1nn(-c2ccccc2)c2sc(C(=O)N(Cc3ccco3)C(C)C(=O)NC(C)(C)C)cc12 (stereo not drawn) | 11.9% (inactive) | 
90 | CN(C)c1ccc(C(CNS(=O)(=O)c2cc(F)ccc2F)N2CCOCC2)cc1 (stereo not drawn) | -9.72% (inactive) | 
91 | Cc1oc2ncnc(N3CCOCC3)c2c1C(=O)NCCc1ccccc1 | 20.6% (inactive) | 
92 | CCOC(=O)c1ccc(N2C(=O)CC(N3CCN(C(=O)c4ccccc4)CC3)C2=O)cc1 (stereo not drawn) | 10.1% (inactive) | 
93 | O=C(Nc1c(C(=O)N2CCN(c3ccc(F)cc3)CC2)oc2ccccc12)c1ccco1 | 0% (inactive) | 
94 | COC(=O)c1cc(NC(=O)CCS(=O)(=O)c2cc(Br)cc3c2N(C(=O)C2CC2)CC3)cc(C(=O)OC)c1 | 11.2% (inactive) | 
95 | CCOc1ccc(CCNC(=O)c2ccc3c(c2)sc2nc(-c4ccc(F)cc4)cn23)cc1OCC | 19.4% (inactive) | 
96 | Cc1ccc(C2CCN(C(=O)c3cnn(-c4ccccc4Cl)c3C3CCN(C(=O)OC(C)(C)C)CC3)C2)cc1 (stereo not drawn) | 14.4% (inactive) | 
97 | CC(=O)Nc1cnc(-c2ccc(O)cc2C)cn1 | 21.2% (inactive) | 
98 | Cn1c(=O)c(C(=O)O)nn(-c2ccccc2)c1=O | 6.32% (inactive) | 
